Data taken from ChEMBL document CHEMBL4513146, “CO-ADD screening of Karazin Kharkiv National University (Ukraine) compounds”.
Potency and affinity values are given separately.

System: Klebsiella pneumoniae
Conditions: Concentration 32 ug.mL-1;; ASSAY_TEST Inhibition of Bacterial Growth; detection method Absorption (OD600); MEDIA CAMHB; plate type 384well; NBS; CORNING #3640; time 18 hr

Row | Structure (SMILES) | Inhibition [%]
1 | CCCCc1ccc(NC(=O)Cn2nc3c(N4CCSCC4)nc4ccccc4n3c2=O)cc1 | 15.26
2 | COc1ccc(NC(=O)Cn2nc3c4cc(-c5ccc(Cl)cc5)nn4ccn3c2=O)c(OC)c1 | 16.21
3 | Cc1cc(C)cc(Nc2nc(C)cc3nn(CC(=O)NCc4ccco4)c(=O)n23)c1 | 10.95
4 | Cc1ccc(Cl)cc1NC(=O)CSc1nnc2n(CC3CCCO3)c(=O)c3sccc3n12 (stereo not given) | 10.58
5 | O=C(CSc1nnc2c(=O)n(-c3ccc(F)cc3)ccn12)N1CCN(c2ccc(F)cc2)CC1 | -5.39
6 | COc1ccc2[nH]cc(C(=O)CSc3nnc4c(=O)n(-c5cccc(Cl)c5C)ccn34)c2c1 | 5.78
7 | COc1cccc(-c2noc(Cn3nc4ccc(-c5ccccc5)nn4c3=O)n2)c1OC | 1.06
8 | COC(=O)c1ccc(NC(=O)Cn2c(=O)c3nnc(C(C)C)n3c3ccccc32)cc1 | 11.69
9 | Cc1ccc(CNC(=O)CSc2nnc3c(=O)n(-c4ccccc4)ccn23)cc1 | 13.24
10 | COc1cccc(-n2ccn3c(SCC(=O)Nc4cccc(F)c4)nnc3c2=O)c1 | 0.65
11 | O=c1c2sccc2n2c(=O)n(Cc3ccccc3Cl)nc2n1CCc1ccccc1 | 12.78
12 | Cc1cccc(NC(=O)Cn2nc3c(SC4CCCCC4)nccn3c2=O)c1C | 7.9
13 | COc1ccc(CCn2c(=O)c3sccc3n3c(=O)n(Cc4ccc(F)cc4)nc23)cc1OC | 6.56
14 | CCCCOc1ccc(-c2cc3c4nnc(SCC(=O)Nc5cc(F)ccc5C)n4ccn3n2)cc1 | -4.04
15 | COC(=O)c1ccccc1NC(=O)CSc1nc2ccccc2n2c(C(C)C)nnc12 | 12.98
16 | Cc1ccc(NC(=O)Cn2nc3c(N4CCOCC4)nccn3c2=O)cc1Cl | 6.31
17 | COc1cccc(-n2ccn3c(SCC(=O)NCc4ccc(C)cc4)nnc3c2=O)c1 | 8.21
18 | CCCN(C)c1nccn2c(=O)n(CC(=O)Nc3cccc(C(F)(F)F)c3)nc12 | 7.15
19 | Cc1ccc(NC(=O)CSc2nnc3c(=O)n(-c4ccccc4)ccn23)c(C)c1 | -2.79
20 | O=S(=O)(c1ccc2nncn2c1)N(Cc1cc(F)cc(F)c1)c1ccc(F)c(F)c1 | 12.12

Row | Structure (SMILES) | Inhibition [%]
21 | CCOc1ccccc1NC(=O)Cn1c(=O)c2nnc(C(C)C)n2c2ccccc21 | 4.41
22 | COc1ccc(CNC(=O)CSc2nnc3c4cc(-c5ccc(C)cc5)nn4ccn23)cc1 | 9.18
23 | CC(C)c1ccc(N(Cc2ccccc2F)S(=O)(=O)c2cccn3cnnc23)cc1 | 6.21
24 | Cc1ccc(-c2cc3c4nnc(CCC(=O)NCc5ccc(F)c(Cl)c5)n4ccn3n2)cc1C | 10.99
25 | COc1ccc(NC(=O)CSc2nnc3c(=O)n(-c4ccccc4OC)ccn23)cc1Cl | 12.69
26 | Cc1cc(Br)ccc1NC(=O)Cn1nc2c(Sc3ccccc3)nccn2c1=O | 5.06
27 | O=C(Cn1nc2c(SC3CCCCC3)nccn2c1=O)Nc1cccc(Cl)c1 | -2.02
28 | CCOc1ccc(C(=O)Cn2nc3n(CCC(C)C)c(=O)c4sccc4n3c2=O)cc1 | 4.69
29 | Cc1ccc(N(Cc2cc(F)cc(F)c2)S(=O)(=O)c2cccn3c(C)nnc23)cc1 | 11.68
30 | CCOC(=O)c1ccccc1NC(=O)Cn1nc2c(Oc3cccc(OC)c3)nccn2c1=O | 5.46
31 | Cc1cccc(C)c1NC(=O)Cn1nc2n(C)c(=O)c3c(c(-c4ccccc4)cn3C)n2c1=O | 10.1
32 | Cc1ccc(NC(=O)Cn2nc3ccc(SCc4ccc(Cl)cc4)nn3c2=O)cc1 | -9.13
33 | Cc1cc(C)c(NC(=O)Cn2nc3c(SC4CCCCC4)nccn3c2=O)c(C)c1 | 10.47
34 | COc1cccc(CNC(=O)CSc2nnc3ccc(C(=O)Nc4cccc(F)c4)cn23)c1 | -3.24
35 | COc1ccc(NC(=O)Cn2nc3c4cc(-c5ccc(F)cc5)nn4ccn3c2=O)c(OC)c1 | 14.79
36 | Cc1ccc(N(Cc2ccc(F)cc2)S(=O)(=O)c2ccc3nnc(C)n3c2)cc1 | 5.71
37 | O=c1c2nn(Cc3ccc([N+](=O)[O-])cc3)c(=O)n2ccn1-c1ccccc1 | 13.17
38 | CCc1nnc2c(=O)n(CC(=O)Nc3cccc(C#N)c3)c3ccccc3n12 | 9.63
39 | COc1ccc(NC(=O)Cn2nc3c(SC4CCCCC4)nccn3c2=O)cc1 | 11.17
40 | COc1ccc(-c2cc3c4nnc(SCC(=O)Nc5cccc(C)c5C)n4ccn3n2)cc1 | 2.16
